Calls of active or inactive are those of the source.

The nature of assay [1]: compound effects on lung adenocarcinoma cell viability – A549, calcein-AM fluorescence, 48 h, basal, profiling panel (AID 1162). The conditions noted are these: higher = more signal.
Assay [2] in a line: compound effects on differentiated 3T3-L1 adipocyte viability – cell-based, 3T3-L1 adipocytes, calcein-AM fluorescence, 48 h, basal, profiling panel (AID 1163). As to conditions: 3T3-L1 adipocytes viability, higher = more signal.
A short description of assay [3]: compound effects on hepatocellular carcinoma cell viability – HepG2, calcein-AM fluorescence, 48 h, basal, profiling panel (AID 1164). The conditions noted are these: higher = more signal.
Assay [4] in a line: compound effects on multiple myeloma cell viability – MM1S, calcein-AM fluorescence, 48 h, basal, profiling panel (AID 1165). As to conditions: higher = more signal.
Assay [5] can be described thus: calcein-AM signal in unstimulated myeloma cells – cell-based, calcein-AM fluorescence, 48 h, PK04 Diversity Set, profiling panel (AID 1166).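 Further: cells grown under basal conditions without added stimulus.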 The conditions noted are these: RPMI8226 myeloma viability, higher = more signal.
Assay [6] in a line: JC-1 mitochondrial signal, unstimulated HepG2 cells – cell-based, JC-1 fluorescence, 24 h, 100 nL compound, profiling panel (AID 1167). As to conditions: HepG2 mitochondrial potential, higher = more signal.
Assay [7] can be described thus: JC-1 mitochondrial signal, unstimulated adipocytes – cell-based, JC-1 fluorescence, 3T3-L1 adipocytes, 24 h, 100 nL compound, profiling panel (AID 1168). The conditions noted are these: JC-1 mitochondrial fluorescence, higher = more signal, called active from +8 up or from −8 down.
Assay [8] is described as follows: JC-1 mitochondrial signal, unstimulated myeloma cells – cell-based, JC-1 fluorescence, RPMI8226, 24 h, 100 nL compound, profiling panel (AID 1169). The conditions noted are these: JC-1 mitochondrial potential fluorescence, higher = more signal.
Assay [9] is described as follows: JC-1 mitochondrial signal, unstimulated MM1S myeloma – cell-based, JC-1 fluorescence, 24 h, 100 nL compound, profiling panel (AID 1170). The conditions noted are these: MM1S mitochondrial potential, higher = more signal.
The nature of assay [10]: resazurin metabolic signal in A549 cells – cell-based, resazurin fluorescence, 24 h, PK04 Diversity Set, profiling panel (AID 1171). As to conditions: A549 viability, higher = more signal, called active from +8 up or from −8 down. (Alamar Blue is a resazurin reagent that responds to reducing activity.)
Further: test concentration not given here.

For `Cc1ccc(S[C@]2(C(=O)NCCN3CCOCC3)CC(=O)N(Cc3ccccc3Cl)[C@@H]2c2ccc(CO)cc2)cc1`, the z-score in [1] is 0.263; in [2] it was 1.03; in assay [3] it was -0.0334; in assay [4], 0.368; in assay [5], -1.77; in assay [6], 0.482. Further, the z-score in assay [7] was -0.41 (inactive); in assay [8], -0.168; in assay [9] it was -1.17; in assay [10], 1.05 (inactive).

As for `COCC(=C=CC[C@H](O)c1ccccc1OCCO)C[C@H](O)c1cc(Cl)cc(Cl)c1O`, the z-score in assay [1] is -2.79; in assay [2] it was -4.68; in [3], -2.64; in [4], -2.93; in [5] it was -3.02; in assay [6], -0.775. The z-score in assay [7] was 1.66 (inactive); in [8], -0.57; in assay [9] it was -1.88; in assay [10], -3.06 (inactive).

For `O=C1O[C@H](c2ccccc2)[C@H](c2ccccc2)N2[C@H]1[C@@H](C(=O)O)[C@]1(C(=O)Nc3ccc(C#CC4=CCCCC4)cc31)[C@H]2c1ccccc1OCCO`, the z-score in [1] is -0.986; in assay [2] it was -1.21; in assay [3] it was -4.28; in assay [4], -3.3; in [5], -4.21; in assay [6] it was -3.56. Besides, the z-score was 1.39 (inactive) in assay [7], -0.935 in assay [8], -1.68 in assay [9] and -1.84 (inactive) in [10].

Turning to `COC(=O)C(CC#Cc1ccc2c(c1)[C@]1(C(=O)N2)[C@H](C(=O)O)[C@H]2C(=O)O[C@H](c3ccccc3)[C@H](c3ccccc3)N2[C@@H]1c1ccc(O)cc1)C(=O)OC`, the z-score in assay [1] is -0.389; in assay [2], -0.405; in [3] it was 0.0982; in assay [4] it was -0.0724; in assay [5], -0.263; in assay [6] it was -2.08. The z-score in assay [7] was -0.269 (inactive); in [8] it was -0.28; in [9], -0.331; in assay [10], 0.831 (inactive).

With `CN(C)CCCNC(=O)[C@@]1(c2ccc([N+](=O)[O-])cc2)CC(=O)N(C2CCCCC2)[C@@H]1c1ccc(CO)cc1I`, the z-score was -4.33 in assay [1]; 0.184 in assay [2]; -5.13 in [3]; -3.86 in assay [4]; -4.36 in assay [5]; -3.14 in assay [6]. The z-score in assay [7] was 0.499 (inactive); in [8] it was -0.952; in assay [9], -2.31; in assay [10], -6.55 (inactive).

In the case of `C=CCNC(=O)[C@@H]1[C@H]2C(=O)O[C@H](c3ccccc3)[C@H](c3ccccc3)N2[C@H](c2ccccc2OCCO)[C@@]12C(=O)N(C(=O)OCCOC)c1ccc(C#CCNC(N)=O)cc12`, the z-score in [1] is 0.843; in assay [2], 0.595; in assay [3] it was 0.886; in assay [4], 0.765; in assay [5], 0.425; in [6], 0.766. For the same molecule, the z-score in [7] is 0.586 (inactive); in assay [8], 0.159; in assay [9] it was -0.341; in assay [10], -0.768 (inactive).

In the case of `O=C(c1ccccc1)N1Cc2ccccc2[C@@H]2OC(c3ccc(OCCCO)cc3)=N[C@]2(Cc2ccccc2)C1=O`, the z-score in assay [1] was -1.09; in [2], 1.27; in assay [3] it was -0.795; in assay [4], -2.02; in [5], -3.92; in assay [6], -0.435. Also, the z-score in assay [7] was 0.166 (inactive); in assay [8], -1.11; in assay [9], 0.106; in assay [10] it was -1.57 (inactive).

For `COC(=O)[C@@]1(Cc2ccc(OC)cc2)[C@H]2c3cc(C(=O)N(C)C)n(Cc4cccc5ccccc45)c3C[C@H]2CN1C(=O)c1ccccc1`, the z-score in [1] was -1.62; in [2], 1.26; in [3], -0.0664; in [4] it was -0.623; in assay [5], -2.08; in assay [6], 3.37. Besides, the z-score was -0.669 (inactive) in assay [7], -0.127 in assay [8], -1.41 in [9] and -1.92 (inactive) in assay [10].

As to `O=C1C[C@]2(c3ccc([N+](=O)[O-])cc3)C(=O)N(CCN3CCOCC3)c3cc(CO)ccc3[C@H]2N1C1CCCCC1`, the z-score in assay [1] was 0.648; in assay [2], 0.239; in [3], 1.87; in [4], -0.121; in assay [5], 0.346; in assay [6], 0.756. The z-score is 0.155 (inactive) in assay [7], 0.0691 in [8], -0.509 in assay [9] and -1.17 (inactive) in [10].

For `O=C(NCC(F)(F)F)[C@@H]1c2ccccc2C(=O)N(C2CCCCC2)[C@H]1c1ccc(CO)cc1`, the z-score was 0.216 in assay [1]; 0.48 in assay [2]; 0.354 in [3]; -0.515 in assay [4]; 0.597 in assay [5]; 0.912 in assay [6]. Moreover, the z-score in assay [7] was -1.29 (inactive); in [8], 0.329; in [9], 1.67; in assay [10], 1.21 (inactive).

With `O=C1C2C=CC(C(O)c3c(F)cccc3Cl)N(Nc3ccccc3)C2C(=O)N1c1ccccc1` (stereo not given), the z-score in assay [1] was 1.14; in assay [2], -1.4; in [3], 0.309; in assay [4] it was -0.474; in [5] it was 0.474; in assay [6], -1.41. The z-score was 0.455 (inactive) in [7], -0.235 in assay [8], -0.488 in assay [9] and -0.0768 (inactive) in [10].

Consider `Cc1ccc(C(C)CC(O)C2C=CC3C(=O)N(c4ccccc4)C(=O)C3N2Nc2ccc([N+](=O)[O-])cc2)o1` (stereo not given), for which the z-score is -0.483 in assay [1]; 0.0852 in [2]; 0.268 in assay [3]; -0.0308 in assay [4]; -0.259 in assay [5]; -0.414 in assay [6]. For the same molecule, the z-score is -2.12 (inactive) in assay [7], -0.0508 in [8], -1.54 in assay [9] and 0.35 (inactive) in [10].

As to `CCOC(=O)C1=CCC(c2ccc(C)cc2)N(S(=O)(=O)c2ccc(C)cc2)C1` (stereo not given), the z-score was -1.25 in [1]; -0.825 in assay [2]; -0.743 in [3]; -0.537 in assay [4]; -1.37 in assay [5]; 5.35 in assay [6]. For the same molecule, the z-score was -1.08 (inactive) in assay [7], 0.0194 in assay [8], -1.82 in assay [9] and 0.697 (inactive) in assay [10].

For the molecule `[N-]=[N+]=Nc1ccccc1C[C@]1(C(=O)NCC(O)CO)N=C(c2ccc(OCCCO)cc2)O[C@H]1c1ccccc1N=[N+]=[N-]` (stereo not given in full), the z-score was -1.04 in assay [1]; -0.676 in assay [2]; -1.12 in [3]; -2.98 in assay [4]; -3.14 in assay [5]; -0.162 in assay [6]. In addition, the z-score is 0.153 (inactive) in assay [7], -1.19 in [8], -1.3 in assay [9] and -1.19 (inactive) in assay [10].

On to `CCOC(=O)C[C@H]1[C@H](OC(=O)c2cc3ccccc3oc2=O)[C@@H](NC(=O)Cc2ccc(OC)cc2)c2cc(OCCCO)ccc2N1C(=O)c1ccccc1`, for which the z-score in assay [1] was -0.172; in [2], 2.17; in [3], -0.56; in assay [4], -0.0168; in [5] it was -0.606; in assay [6], -0.412. The z-score in assay [7] is -0.111 (inactive); in assay [8] it was -0.135; in assay [9], -0.244; in [10] it was -0.714 (inactive).

Values taken from PubChem BioAssay.
